Measurements taken from PubChem BioAssay AID504339 (National Center for Advancing Translational Sciences (NCATS), 2011).
Screen size: about 390,000 compounds; about 17,000 (4.4%) were called active. Roughly 8% stayed inconclusive and do not appear here. The call rests on the fitted dose curve; in most records, active means well fitted inhibition curve with a large enough effect; inconclusive means small, poorly fitted or top-dose-only effect; inactive means no such curve, though single readings can be large or run the other way. This excerpt belongs to a sample that is enriched for actives.

Target: Lysine-specific demethylase 4A (Homo sapiens) (UniProt O75164)
Assay: qHTS Assay for Inhibitors of JMJD2A-Tudor Domain; further: nearly all actives have a fitted effect of over 50% in size
Settings: AlphaScreen JMJD2A-Tudor / H3K4me3 peptide binding; series mostly up to 114 µM; activity change, negative = inhibition: at the top concentration
On the % scale 0 is the no-effect control and ±100 the full control effect; potency means the concentration at half of the fitted maximal effect.

Chain of Lysine-specific demethylase 4A (Homo sapiens) (O75164 whole entry, looked up, the tested form may be a part): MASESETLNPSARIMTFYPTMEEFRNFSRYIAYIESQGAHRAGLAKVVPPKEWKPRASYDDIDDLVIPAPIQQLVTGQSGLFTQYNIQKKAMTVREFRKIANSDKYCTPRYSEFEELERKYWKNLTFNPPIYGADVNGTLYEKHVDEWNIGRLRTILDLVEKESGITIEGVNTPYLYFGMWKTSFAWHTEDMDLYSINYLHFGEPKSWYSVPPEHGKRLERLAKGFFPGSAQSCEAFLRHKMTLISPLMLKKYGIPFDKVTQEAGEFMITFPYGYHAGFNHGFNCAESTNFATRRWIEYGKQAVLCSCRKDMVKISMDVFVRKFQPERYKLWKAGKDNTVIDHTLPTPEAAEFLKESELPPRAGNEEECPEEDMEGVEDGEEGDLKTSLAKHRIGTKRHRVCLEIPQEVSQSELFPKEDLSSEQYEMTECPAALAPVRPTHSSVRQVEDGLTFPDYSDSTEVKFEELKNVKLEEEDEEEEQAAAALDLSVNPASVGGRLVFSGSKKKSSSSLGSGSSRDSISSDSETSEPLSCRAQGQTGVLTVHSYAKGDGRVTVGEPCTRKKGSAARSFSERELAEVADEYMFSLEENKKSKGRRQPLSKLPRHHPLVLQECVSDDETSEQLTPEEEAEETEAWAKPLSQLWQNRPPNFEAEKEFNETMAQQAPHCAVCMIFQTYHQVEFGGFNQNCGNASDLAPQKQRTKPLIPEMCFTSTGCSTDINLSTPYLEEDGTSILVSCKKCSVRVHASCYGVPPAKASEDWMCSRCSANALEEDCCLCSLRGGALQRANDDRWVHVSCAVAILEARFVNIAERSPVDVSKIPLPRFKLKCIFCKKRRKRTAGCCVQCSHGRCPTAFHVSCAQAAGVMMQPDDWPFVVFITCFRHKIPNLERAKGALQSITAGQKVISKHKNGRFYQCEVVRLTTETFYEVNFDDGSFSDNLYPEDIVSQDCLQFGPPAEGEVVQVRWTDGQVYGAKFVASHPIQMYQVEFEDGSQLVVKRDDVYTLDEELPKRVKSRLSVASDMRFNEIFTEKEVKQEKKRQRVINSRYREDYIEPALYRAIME

Row | SMILES | activity change, negative = inhibition | Potency
1 | Cc1nn(Cc2ccc(F)cc2)c(C)c1NC(=O)c1cc(CC(C)C)on1 | -9.56% (inactive) | –
2 | COc1ccc(-n2c(SCC(=O)Nc3ccc(Cl)c(C)c3)nc3n[nH]c(C)c3c2=N)cc1 | -14% (inactive) | –
3 | O=C(Cn1cnc2c(OCc3ccccc3)ncnc21)NCCCn1ccnc1 | -13.8% (inactive) | –
4 | CN(C)c1ccc(C2N(C)C(=O)c3ccccc3N2C)cc1 (stereo not drawn) | -33.6% (inactive) | –
5 | CCCOc1ccc(C2C(C(=O)c3ccc(C)o3)=C(O)C(=O)N2CCCn2ccnc2)cc1 (stereo not drawn) | -17.6% [at 11.4 µM] (inactive) | –
6 | CCOC(=O)C1CCN(CCC(=O)Nc2cccc(C)c2)CC1 | 4.35% (inactive) | –
7 | Cc1ccc(N(CC(=O)NCc2ccc(Cl)cc2)S(=O)(=O)N(C)C)cc1 | -8.33% (inactive) | –
8 | Cc1ccc(-n2nc(C)c3c(C)cc(=O)n(CC(=O)Nc4ccc(C(C)C)cc4)c32)cc1 | -1.33% (inactive) | –
9 | O=C(OCc1cc(=O)n2nc(C3CC3)sc2n1)c1ccccc1Cl | -14% (inactive) | –
10 | O=C(CC(=O)c1cccnc1)c1ccccc1 | -10.3% (inactive) | –
11 | O=C1/C(=C/c2coc3ccc(O)cc3c2=O)SC(=S)N1c1ccccc1 | -24% (inactive) | –
12 | COc1ccccc1CNC(=O)c1ccc(CS(=O)(=O)c2ccccc2)o1 | -7.86% (inactive) | –
13 | N#Cc1nc(-c2ccc(OCc3ccccc3)cc2)oc1NCCCN1CCOCC1 | – | 35.5 µM (active)
14 | Cc1onc(C(=O)NN)c1-c1csc(COc2ccccc2)n1 | -5.43% (inactive) | –
15 | Cc1cccc(NC(=O)N2CCC(CN3CCc4ccccc4C3)CC2)c1C | 0.66% (inactive) | –
16 | COc1ccccc1NC(=O)CN1C(=O)c2ccccc2Sc2ccc(C(=O)N3CCCC3)cc21 | -18.3% (inactive) | –
17 | C#CCOCCOCCOCCNc1nc(N2CCN(C(=O)CCCCCCCCCCNC(=O)[C@H]([C@@H](C)CC)n3cc(CCCCN=C(N)N)nn3)CC2)nc(N2CCN(C(=O)CCCCCCCCCCNC(=O)[C@H](CO)n3cc(CCCSC)nn3)CC2)n1 | – | 20 µM (active)
18 | Cc1cc(C)cc(NC(=O)CCS(=O)(=O)c2cc3c4c(c2)CCN4C(=O)CC3)c1 | 4.55% (inactive) | –
19 | CCOc1ccc(-c2nonc2NC(=O)c2oc3ccc(CC)cc3c2C)cc1 | -12.6% (inactive) | –
20 | CCCn1c(NC(=O)C23CC4CC(CC(O)(C4)C2)C3)nc2ccccc21 | -14.9% (inactive) | –
21 | C#CCOCCOCCOCCNc1nc(N2CCN(C(=O)C([C@@H](C)O)n3cc([C@@H](N)CCCCN)nn3)CC2)nc(N2CCN(C(=O)[C@H](CCCCN)n3cc(CN)nn3)CC2)n1 (stereo partly drawn) | – | 79.4 µM (active)

Row | SMILES | activity change, negative = inhibition | Potency
22 | CC(C)c1ccc(NC(=O)C2CCN(c3nc(-c4ccc(C(C)C)cc4)no3)CC2)cc1 | -15.6% (inactive) | –
23 | CC(C)c1cc(N=O)cc(C(C)C)c1O | -24.3% (inactive) | –
24 | CCOc1ccc(CNC(=O)C2CCN(c3nnc(-n4cccc4CNc4ccc(C)cc4)s3)CC2)cc1OC | 0.364% (inactive) | –
25 | O=C(Nc1ccc2nc(SCCOc3ccccc3)sc2c1)c1ccco1 | -11.9% (inactive) | –
26 | FC(F)(F)c1ccc(-n2cn[nH]c2=S)cc1 | – | 8.91 µM (active)
27 | O=S(=O)(NCC(c1ccccc1)N1CCc2ccccc21)c1ccccc1 (stereo not drawn) | – | 22.4 µM (active)
28 | C#CCOc1ccccc1/C=C1/C(=O)ON=C1C | -25.8% (inactive) | –
29 | CCOc1cc(CN2CCN(C(=O)CC(C)C)CC2)ccc1OC | – | 3.16 µM (active)
30 | COc1cc(/C=C/C(=O)OCC(=O)c2ccccc2)cc(OC)c1OC | -8.47% (inactive) | –
31 | CCCCCn1c(=O)[nH]c2cc(C(=O)NCCN(C)CCCC)ccc2c1=O | -6.48% (inactive) | –
32 | Cc1nc2ccc(S(=O)(=O)N(CC(=O)Nc3ccc(F)cc3)Cc3ccccc3)cc2s1 | -6.33% (inactive) | –
33 | Cc1ccc2[nH]cc(CCCN3C(=O)c4ccccc4C3=O)c2c1 | – | 22.4 µM (active)
34 | CC1CCCCN1CC(=O)N1CCCc2c1c(=O)oc1ccc(OCc3ccccc3)cc21 (stereo not drawn) | -29.8% (inactive) | –
35 | CCOc1ccc(N2CC(C)Cn3c2nc2c3c(=O)n(Cc3c(F)cccc3Cl)c(=O)n2C)cc1 (stereo not drawn) | 5.3% (inactive) | –
36 | Cc1ncc(CO)c(/C=N/NC(=O)c2cccc(S(=O)(=O)N3CCCC3)c2)c1O | – | 22.4 µM (active)
37 | O=C(Cn1nnc(-c2ccc3c(c2)OCO3)n1)NCc1ccco1 | -8.12% (inactive) | –
38 | Clc1c(OCCCn2ccnc2)ccc2ccccc12 | – | 56.2 µM (active)
39 | COc1ccc(OC)c(-n2nnc3c(sc4nc(C)c(Br)c(C)c43)c2=O)c1 | -12.3% (inactive) | –
40 | COc1ccc(C/C(C)=N/NC(=O)c2ccncc2)cc1 | – | 10 µM (active)
41 | O=C(Nc1ccc(S(=O)(=O)Nc2ncccn2)cc1)C12CC3CC(CC(C3)C1)C2 | -12.5% (inactive) | –
42 | COc1ccc(-c2nc(SCC(=O)N3CCCC3)n[nH]2)cc1 | -4.14% (inactive) | –

Row | SMILES | activity change, negative = inhibition | Potency
43 | Cc1cccc(C(CC(=O)NCC2(c3ccccc3)CCCC2)c2ccccc2)c1O (stereo not drawn) | -5.84% (inactive) | –
44 | Clc1ccccc1-c1cc(COc2ccc3ccccc3c2)no1 | 186% (inactive) | –
45 | CCOC(=O)c1c(NC(=O)CSc2cn(CCNC(=O)c3cccc(C(F)(F)F)c3)c3ccccc23)sc2c1CCC2 | -19.4% (inactive) | –
46 | Cc1ccc(-c2cn3c(n2)sc2cc(C(=O)NCCCc4ccccc4)ccc23)cc1 | -4.28% (inactive) | –
47 | COc1ccc(C(=O)c2oc3ccccc3c2NC(=O)COc2cccc(C)c2)cc1 | -1.6% (inactive) | –
48 | Cc1cccc(NS(=O)(=O)c2ccc(C)c(C(=O)NCC(c3ccccc3)N(C)C)c2)c1 (stereo not drawn) | -21.5% (inactive) | –
49 | CSc1nnc(SCc2nc3sc(C(=O)O)c(C)c3c(=O)[nH]2)s1 | – | 12.6 µM (active)
50 | COc1cc(OC)c2c(c1C(CCN1CCCCC1)c1ccc(N(C)C)cc1)OC(=O)CC2c1ccc(N(C)C)cc1 (stereo not drawn) | – | 35.5 µM (active)
51 | COc1ccc(CNC(=O)c2cc3c(=O)[nH]c4ccccc4c3s2)cc1 | 4.33% (inactive) | –
52 | CCn1c(=O)c2cc(C(=O)NCCc3ccc(Cl)cc3)sc2c2ccccc21 | -11.4% (inactive) | –
53 | COC(=O)c1ccc(NC(=S)NN2CCOCC2)cc1 | -4.79% (inactive) | –
54 | C[n+]1ccccc1C1CCCC/C1=N\Nc1ccc([N+](=O)[O-])cc1[N+](=O)[O-] (stereo not drawn) | -2.07% (inactive) | –
55 | CO/N=C(\N)c1ccc([N+](=O)[O-])cc1 | -12.4% (inactive) | –
56 | Cc1ccc(CN2CCC(CNC(=O)c3cnn(-c4ccccc4Cl)c3C3CCN(C(=O)OC(C)(C)C)CC3)CC2)cc1 | -31.4% (inactive) | –
57 | COC(=O)C1(C)NC(c2ccc(F)cc2)C2C(=O)N(c3ccccc3)C(=O)C21 (stereo not drawn) | 1.31% (inactive) | –
58 | CCNC(=O)c1cc2n(n1)CCCN(Cc1ccc(C)cc1)C2=O | 6.29% (inactive) | –
59 | COc1ccc(N2C(=O)CC(SC(C)C)C2=O)cc1 (stereo not drawn) | -6.9% (inactive) | –
60 | CNS(=O)(=O)c1ccc(NC(=O)C2CC(=O)N(c3ccc(Cl)cc3)C2)cc1 (stereo not drawn) | – | 56.2 µM (active)
61 | Cn1c(CC2Sc3ccccc3NC2=O)nnc1SCC(=O)c1ccc(Cl)cc1 (stereo not drawn) | – | 25.1 µM (active)
62 | CCOc1ccccc1N1C(=O)CC(Sc2nccc(C)n2)C1=O (stereo not drawn) | 10.5% (inactive) | –
63 | CCOc1ccc(OCC)c(NC(=O)c2cc(C)nc3c2c(C)nn3-c2cccc(Cl)c2C)c1 | 2.27% (inactive) | –
